# Measured values reported in the supplement of paper PMC8387472.
# Compound: O=c1c(-c2ccc(O)cc2)coc2cc(O)cc(O)c12 [Genistein]
# Test: fraction of microhomology deletions among edited reads; higher = more MH deletions
# Settings: mESC; 2uM; 72 h treatment, harvest day 5
row,Target,fraction of microhomology deletions among edited reads
1,27.0 CCAGAATTAGAACATATCATCTGGACCCTTTTCCATCTGGACCCTTTTCCAGCACACCCTG,0.0896
2,"40.0 (DMSO control at this site: 1-bp insertion 0.072, MH deletion 0.192, edited 0.189) GCGAATCAACTGTTCAACAACAGCAGCAGCCACCTGGAGGACTACAGTGGCCTGTCCGTGT",0.192
3,"42.0 (DMSO control at this site: 1-bp insertion 0.145, MH deletion 0.655, edited 0.132) GGGCTAAACCTATGAGCACAGTAGAACTAAGGGTGGGTGGTGTAGCTAAAGAACTTGACCA",0.662
4,"28.0 (DMSO control at this site: 1-bp insertion 0.035, MH deletion 0.77, edited 0.142) TGGTTCTTCCTTTGTAGAGAGTGTTCATCTGGGAATCTGGGACTTGGATGAGACAATCATT",0.784
5,"2.0 (DMSO control at this site: 1-bp insertion 0.364, MH deletion 0.356, edited 0.125) GGTGCCCCCGAGACCTACGCGAACCGAAATCGATGTCCGGTGCGCAAGCAGGGCTGGCGTC",0.4
6,"4.0 (DMSO control at this site: 1-bp insertion 0.146, MH deletion 0.523, edited 0.125) ACGCCTTAGTGCACGAGTGACGGGATAATGTGGTCTCAGGTAATTGATAGGCTTCCAACTT",0.553
7,46.0 TTAAGAGCAATGTTCACGCAACTTGAAATTATATCTGTGGTCTTCAAATTGTCTTTTGTCA,0.375
8,"31.0 (DMSO control at this site: 1-bp insertion 0.315, MH deletion 0.329, edited 0.026) ACCTCCACAGGCTGGGTGGCCCGGAGGCTGGGCGGCCCGGAGGCTGGGCTGGGCGAGTATC",0.477
9,"29.0 (DMSO control at this site: 1-bp insertion 0.084, MH deletion 0.745, edited 0.133) TTGATGAACTTCCTCTTCTTCTCATGTCTCCGGTCTCCGGTAGGCCACGTGCATGGCCACT",0.718
10,"17.0 (DMSO control at this site: 1-bp insertion 0.112, MH deletion 0.348, edited 0.058) CCATAGCGCGATAAATATGACGGCTCATCCTGTATGACGGCTCATCCTGTATCAACTGTCC",0.409
11,"45.0 (DMSO control at this site: 1-bp insertion 0.017, MH deletion 0.666, edited 0.101) TTACACAGCATGAACTGCTAGGTGATGATGTCAGATTCGGTTTTACTAACTTCTCCAAAAA",0.601
12,"30.0 (DMSO control at this site: 1-bp insertion 0.074, MH deletion 0.67, edited 0.142) GAGCTGGCATGAGTATTTGTGCCACATGGCTCCCACATGGCTCCACATGCAAGTTTGAAAC",0.697
13,"44.0 (DMSO control at this site: 1-bp insertion 0.181, MH deletion 0.512, edited 0.123) ACACATACCTTCTTCGAGGCAGCCAGCATGATGAGACAGGTCTCCCACAAACACATCGTGT",0.525
14,"20.0 (DMSO control at this site: 1-bp insertion 0.349, MH deletion 0.138, edited 0.084) TACAGGTGTAGACTGGTTACGTGGCTGCGGAATTGACTGGTTACGTGGCTGCGGAATTTTG",0.197
15,"43.0 (DMSO control at this site: 1-bp insertion 0.134, MH deletion 0.714, edited 0.104) AGTTTAACTTACTCCGGCCAAAAAAGAACTGCACCTCTGGAGCGGGTTAGTGGTGGTGGTA",0.671
16,"33.0 (DMSO control at this site: 1-bp insertion 0.008, MH deletion 0.771, edited 0.112) CATTAAGAGCAGCTGCCGGCCCCCAAGTGGACAGAGCTGGCCCTGCTGATTCAACAGTGCA",0.732

# Compound: O=c1cc(N2CCOCC2)oc2c(-c3ccc4c(c3)OCCO4)csc12
# Test: as above
# Settings: mESC; 2uM; 72 h treatment, harvest day 5
row,Target,fraction of microhomology deletions among edited reads
1,"32.0 (DMSO control at this site: 1-bp insertion 0.03, MH deletion 0.85, edited 0.898) AGAAGTCCAGGATCAGGGGGACTGGGGTCGGGAGGGTGGGGCAGGAAGGAAGCCAGAATCA",0.92
2,"26.0 (DMSO control at this site: 1-bp insertion 0.518, MH deletion 0.262, edited 0.026) AGGGCGCGCCCCACGCACTCTGCGGCAAGTCCCTCTGCGGCAAGTCCTCGGCCCGGAAGAC",0.338
3,"34.0 (DMSO control at this site: 1-bp insertion 0.184, MH deletion 0.385, edited 0.103) ATTATAGGACCCTGAGGGAGCAGAGATGTGGGAATGGGGGCCGAGCCAATTGTGATGTAAG",0.476
4,"18.0 (DMSO control at this site: 1-bp insertion 0.114, MH deletion 0.789, edited 0.094) GCGCAAGTGCATAAGTTTTTCTTAAGGCGTGCCTTTAAGGCGTGCCTTTGTCGGTCCTGGA",0.833
5,"41.0 (DMSO control at this site: 1-bp insertion 0.022, MH deletion 0.754, edited 0.115) AAAGAGACAGCAGGTATGAATCCATCTTCCTGACCCTTGGGACCAGCCGGGGCAGTGAAGC",0.762
6,"47.0 (DMSO control at this site: 1-bp insertion 0.095, MH deletion 0.585, edited 0.118) GAGTGGTCCCGAGCCAGGAACTGTGTGTGTTGCAGGGGGGCAGTAACTCCCCAACTCCCTC",0.554
7,"35.0 (DMSO control at this site: 1-bp insertion 0.01, MH deletion 0.72, edited 0.098) CCACTTTTAGAGAGGGTGAAAATCATCAGTTATCATCAGGGCAACAAATTGCTTTCTCCTA",0.809
8,"16.0 (DMSO control at this site: 1-bp insertion 0.172, MH deletion 0.29, edited 0.05) CGGACTGCACACATGGGTAGGATCGTGCACGCGAGGTAGGATCGTGCACGCGAAGTTATTC",0.257
9,"19.0 (DMSO control at this site: 1-bp insertion 0.121, MH deletion 0.101, edited 0.057) TCTGCAGGGGTCGGAACCCGGGGGCTAGGGCTATCCCGGGGGCTAGGGCTATTAGCGAACC",0.125
10,"22.0 (DMSO control at this site: 1-bp insertion 0.573, MH deletion 0.229, edited 0.045) CTGATGGTTGAAGGATTTAGCCGGGGTCCTAGACGCCGGGGTCCTAGACGAAAGGGCCACG",0.146
11,"38.0 (DMSO control at this site: 1-bp insertion 0.063, MH deletion 0.487, edited 0.17) GGGCTGGGTGCTAAAATGAGGAGCTCCAAGAAGACTGAGGTGAACCTGGAGGCCCCTGAGC",0.476
12,"5.0 (DMSO control at this site: 1-bp insertion 0.214, MH deletion 0.567, edited 0.105) CGCTGACCCGAGACCTACGCGAACCGAAATCGGCGACCGGTGCGCAAGCAGGGCTGGCGTC",0.61
13,"1.0 (DMSO control at this site: 1-bp insertion 0.521, MH deletion 0.323, edited 0.141) GTGTCACAGTGCACGAGTGACGGGATAATGTGCTGACAGGTAATTGATAGGCTTCCAACTT",0.276
14,"0.0 (DMSO control at this site: 1-bp insertion 0.463, MH deletion 0.339, edited 0.14) AGGATTACCGAGACCTACGCGAACCGAAATCGCTGTCCGGTGCGCAAGCAGGGCTGGCGTC",0.384
15,"3.0 (DMSO control at this site: 1-bp insertion 0.109, MH deletion 0.149, edited 0.09) TGCTAGCGCCCCCACAAAGCGGACCAGCCAGCACTATAGGGAATAAGGCCAACTTGCACCC",0.162
16,"7.0 (DMSO control at this site: 1-bp insertion 0.128, MH deletion 0.374, edited 0.098) TACTCAACCGAGACCTACGCGAACCGAAATCGTATGCCGGTGCGCAAGCAGGGCTGGCGTC",0.43
17,"39.0 (DMSO control at this site: 1-bp insertion 0.328, MH deletion 0.371, edited 0.204) CTGCACAGTCACTTAGGATAGGAGAAGATGATGTATAGGGTTTAGTGGGAGATGTTGCAAG",0.406
18,21.0 CGATTGAGAGTCAAACGGGCCAGAAAACTCCGGGAACGGGCCAGAAAACTCCGGGGCATGG,0.158
19,"25.0 (DMSO control at this site: 1-bp insertion 0.017, MH deletion 0.774, edited 0.143) GGGCCTGAATGGTGTGGACATCTACTCGCTGGTGAGCTGGTGACTGAAAACATTCAGTGGC",0.772
20,27.0 CCAGAATTAGAACATATCATCTGGACCCTTTTCCATCTGGACCCTTTTCCAGCACACCCTG,0.137
21,"40.0 (DMSO control at this site: 1-bp insertion 0.072, MH deletion 0.192, edited 0.189) GCGAATCAACTGTTCAACAACAGCAGCAGCCACCTGGAGGACTACAGTGGCCTGTCCGTGT",0.211
22,"42.0 (DMSO control at this site: 1-bp insertion 0.145, MH deletion 0.655, edited 0.132) GGGCTAAACCTATGAGCACAGTAGAACTAAGGGTGGGTGGTGTAGCTAAAGAACTTGACCA",0.691
